Data taken from PubChem BioAssay (EPA / NIEHS).
Values joined by “and” are separate entries in the source; they are usually repeats but may differ in a detail not shown here. Equal values may be shown once. Records with an inconclusive call do not appear. Active and inactive are the calls of the source. The calls were made as follows, unless noted: active = hit-call score of the fitted dose curve at least 0.9, where 1 is the maximum; inactive = score below 0.9.

What was measured:
[1] = read-out: Collagen I, COL1A1 (gene 1277); experiment: BSK_MyoF_CollagenI: BioMAP Diversity Plus: MyoF Assay for Collagen I Biomarker Activity (AID 2284238); settings: primary human lung fibroblasts
Method in brief: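 Human lung fibroblasts were exposed to test chemical for 24 h, then Collagen I was quantified by ELISA. Activity was fitted in the increasing direction against DMSO as the negative control and baseline.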

[2] = read-out: Collagen III, COL3A1 (gene 1281); experiment: BSK_MyoF_CollagenIII: BioMAP Diversity Plus: MyoF Assay for Collagen III Biomarker Activity (AID 2284239); settings: primary human lung fibroblasts
Method in brief: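 Human lung fibroblasts were dosed with chemicals and, 24 hours later, collagen III was measured by ELISA. Activity was fitted in the positive direction against the DMSO negative-control baseline.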

[3] = read-out: Interleukin 17F (IL17F), IL17F (gene 112744); experiment: BSK_BT_xIL17F: BioMAP Diversity Plus: BT Assay for Interleukin 17F (IL17F) Biomarker Activity (AID 2284243); settings: primary human B cells with PBMC
Method in brief: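 B cell/PBMC co-culture (human primary), 24 h compound exposure; sIL-17F by Luminex xMAP; gain-of-signal fit vs DMSO baseline.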

[4] = TAMU_HCS_1.5hr_SingleDonor1434_Cytotoxicity: Cytotoxicity Assessment using High-content Screening (HCS) Fluorescent Imaging for the Texas A&M University (TAMU) 1.5-hr Human Induced Pluripotent Stem Cell (iPSC)-derived Cardiotoxicity Assay (AID 2284234; active = hit-call score of the fitted dose curve at least 0.9, where 1 is the maximum)
Method in brief: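 Nuclear counts from Hoechst 33342 imaging define cytotoxicity here, with EC10 (10% cell-count loss relative to DMSO) as point of departure. iPSC cardiomyocytes received 0.2-100 uM test chemical in 0.5% DMSO for 1.5 h at 37 C.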

[5] = TAMU_PeakParms_SingleDonor1434_QT: Texas A&M University (TAMU) 1.5-hr Human Induced Pluripotent Stem Cell (iPSC)-derived Cardiomyocytes Calcium (Ca+2) Flux Assay for Cardiotoxicity: QT (decay-rise ratio) (AID 2284235; active = hit-call score of the fitted dose curve at least 0.9, where 1 is the maximum)
Method in brief: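 Decay/rise ratio of calcium-flux fluorescence scored after 90 min exposure (37C) of donor 1434 iPSC cardiomyocytes to 0.2–100 uM (0.5% DMSO). Beat-cessation and severe-notch points removed; POD is EC05, a 5% rise over DMSO.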

[6] = CCTE_Mundy_HCI_hNP1_CellTiter: CCTE's Cell Titer-Glo 2 Assay in human neuroprogenitor cells for Viability, Mundy Lab (AID 2284241; active = hit-call score of the fitted dose curve at least 0.9, where 1 is the maximum;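 as to AC50: a hit is a drop in ATP luminescence versus DMSO meaning reduced viability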)
Method in brief: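 Human neural progenitor cells (hNP1, WA09-derived) were plated on poly-L-ornithine/laminin and grown 40 to 44 hours at 37 °C, 5% CO2 before chemical addition. Twenty-four hours later, ATP was measured by CellTiter-Glo luminescence; loss of signal versus DMSO indicates reduced viability.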

[7] = CCTE_Mundy_HCI_Cortical_NOG_BPCount: CCTE's Neurite Outgrowth Assay in rat cortical cells for Branch Point Count, Mundy Lab (AID 2284237);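 as to AC50: branch points counted about two days after chemical exposure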
Method in brief: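 Measured 50.33 h after dosing, this morphology endpoint uses rat primary cortical cultures labelled for betaIII-tubulin. Branch points are quantified by high-content imaging, with DMSO as negative control and baseline.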

[8] = CCTE_Mundy_HCI_Cortical_Synap_Neur_Matur_NeuronCount: CCTE's Synaptogenesis and Neurite Maturation Assay in rat cortical cells for Neuron Count, Mundy Lab (AID 2284242; active = hit-call score of the fitted dose curve at least 0.9, where 1 is the maximum;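 as to AC50: neuron number from Hoechst nuclei and MAP2 staining by high-content imaging; hits reduce neuron count versus DMSO baseline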)
Method in brief: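 Cortical cells from rat are plated, treated with AraC at DIV 5, and exposed to test chemicals with a media change at DIV 7. At DIV 12 they are fixed and immunostained (MAP2, synaptophysin), and imaged neuron counts are compared against DMSO controls.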

[9] = CCTE_Mundy_HCI_Cortical_NOG_NeuronCount: CCTE's Neurite Outgrowth Assay in rat cortical cells for Neuron Count, Mundy Lab (AID 2284236; active = hit-call score of the fitted dose curve at least 0.9, where 1 is the maximum;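 also: neurons counted by imaging betaIII-tubulin and Hoechst stained cortical cells; cells exposed to compound for about 48 hours before fixation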)
Method in brief: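 Read-out: neuron number by high-content imaging of betaIII-tubulin (Alexa Fluor-488) and Hoechst-labelled rat primary cortical cells.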

[10] = UKN2_HCS_IMR90_cell_viability: Viability Assessment in the University of Konstanz (UKN) Leist Lab Neural Crest Cell Migration Assay in human induced IMR90 Pluripotent Stem Cells (UKN2) (AID 2284233);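 also: cells exposed to compound for 24 h after a 24 h migration phase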
Method in brief: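 After calcein-AM/Hoechst staining, viability is quantified by high-content fluorescence imaging, relative to DMSO, in iPSC (IMR90)-derived neural crest cells. Exposure lasts 24 h, starting after a 24 h migration period on PLO/laminin/fibronectin coating.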

C[Si](C)(C)C(F)(F)C(F)(F)C(F)(F)F
outcome [1]: inactive | outcome [2]: inactive | outcome [3]: inactive

c1ccc2c(c1)-c1cccc3c1c-2cc1ccccc13
outcome [4]: inactive | outcome [5]: inactive

FC(F)=C(F)C(F)(F)C(F)(F)C(F)(F)C(F)(F)C(F)(F)C(F)(F)F
outcome [1]: inactive | outcome [2]: inactive | outcome [6]: inactive | outcome [3]: inactive

OCCC(F)(F)C(F)(F)C(F)(F)C(F)(F)F
outcome [1]: inactive | outcome [2]: inactive | outcome [3]: inactive

NNC(=O)c1ccncc1
outcome [7]: inactive | outcome [6]: inactive | outcome [8]: inactive

Cn1cc[nH]c1=S
outcome [9]: inactive | outcome [7]: inactive | outcome [6]: inactive

S=P(N1CC1)(N1CC1)N1CC1
outcome [1]: inactive | outcome [2]: inactive | AC50 [3]: 20.9 µM (active)

CCN(CC)C(=S)SSC(=S)N(CC)CC
AC50 [4]: 50 µM (active)

CC(C)C(=O)Nc1ccc([N+](=O)[O-])c(C(F)(F)F)c1
outcome [4]: inactive | outcome [5]: inactive

OC(Cn1cncn1)(Cn1cncn1)c1ccc(F)cc1F
outcome [7]: inactive | outcome [6]: inactive

CCCC(CCC)C(=O)O
outcome [10]: inactive | outcome [5]: inactive | outcome [7]: inactive | outcome [6]: inactive | outcome [8]: inactive

O=S(=O)(O)CCC(F)(F)C(F)(F)C(F)(F)C(F)(F)C(F)(F)C(F)(F)F
outcome [1]: inactive | outcome [2]: inactive | outcome [3]: inactive

Nc1ccn([C@@H]2O[C@H](CO)[C@@H](O)[C@@H]2O)c(=O)n1
outcome [10]: inactive | AC50 [9]: 1.58 µM (active) and 2.33 µM (active) | AC50 [7]: 11.9 µM (active) and 3 µM (active) | outcome [6]: inactive | AC50 [8]: 4.39 µM (active) and 3.57 µM (active)

FC(F)(F)COC(OCC(F)(F)F)OCC(F)(F)F
outcome [1]: inactive | outcome [2]: inactive | outcome [3]: inactive

OCc1c[nH]c2ccccc12
outcome [1]: inactive | outcome [2]: inactive | outcome [3]: inactive

O=C(Cl)C(F)(F)C(F)(F)C(F)(F)C(=O)Cl
outcome [1]: inactive | outcome [2]: inactive | outcome [6]: inactive | outcome [3]: inactive

Cc1cccc(O)c1C
outcome [1]: inactive | outcome [2]: inactive | outcome [3]: inactive

FC(F)(F)C(F)(F)C(F)(F)C(F)(F)C(F)(F)C(F)(F)I
AC50 [1]: 33.1 µM (active) and 39.4 µM (active) | AC50 [2]: 30 µM (active) | outcome [6]: inactive | outcome [3]: inactive

NCC(F)(F)C(F)(F)C(F)(F)C(F)(F)F
outcome [1]: inactive | outcome [2]: inactive | outcome [3]: inactive

OC[C@H]1O[C@@](CO)(O[C@H]2O[C@H](CO)[C@@H](O)[C@H](O)[C@H]2O)[C@@H](O)[C@@H]1O
outcome [4]: inactive

FC(F)C(F)(F)COCC1CO1 (stereo not drawn)
outcome [1]: inactive | outcome [2]: inactive | outcome [3]: inactive

c1ccc2cc3ccccc3cc2c1
outcome [9]: inactive | outcome [7]: inactive | outcome [6]: inactive

COc1cc2c(c(OC)c1OC)-c1ccc(OC)c(=O)cc1[C@@H](NC(C)=O)CC2
outcome [5]: inactive | AC50 [9]: 53.5 nM (active) | AC50 [7]: 9.88 nM (active) | AC50 [6]: 0.0224 µM (active) | AC50 [8]: 33.9 nM (active)

OC(O)(C(F)C(O)(O)C(F)(F)F)C(F)(F)F
outcome [1]: inactive | outcome [2]: inactive | outcome [6]: inactive | AC50 [3]: 46.7 µM (active) and 30 µM (active)

NC(=O)N1c2ccccc2C=Cc2ccccc21
outcome [10]: inactive | outcome [9]: inactive | outcome [7]: inactive | outcome [6]: inactive

C[C@]12C=CC(=O)C=C1CC[C@H]1[C@@H]3C[C@@H](O)[C@](O)(C(=O)CO)[C@@]3(C)C[C@H](O)[C@@]12F
AC50 [9]: 23600 nM (active) | AC50 [7]: 20100 nM (active) | AC50 [6]: 25.6 µM (active) | AC50 [8]: 3750 nM (active)
